# According to PubChem BioAssay (EPA / NIEHS):
# Some structures have more than one record in an assay (separate samples or runs), and their calls can disagree. Activity calls are given as the source filed them. How the source made its calls: active means hit-call score of the fitted dose curve at least 0.9, where 1 is the maximum; inactive means score below 0.9.
# Assay: BSK_BT_Bcell_Proliferation: Viability Assessment in the BioMAP Diversity Plus: BT Assay for B cell Proliferation (AID 2284227)
# Conditions: primary human B cells with PBMC
# Protocol: BSK_BT is a cell-based, multiplexed-readout assay that uses B cell and peripheral blood mononuclear cells, a human vascular primary cell co-culture, with measurements taken at 24 hours after chemical dosing in a microplate: 96-well plate.BSK_BT_Bcell_Proliferation is an assay component measured in the BSK_BT assay. It measures protein content, a form of viability reporter, as detected with absorbance signals by Sulforhodamine staining technology.Data from the assay component BSK_BT_Bcell_Proliferation was analyzed at the endpoint, BSK_BT_Bcell_Proliferation, in the positive analysis fitting direction relative to DMSO as the negative control and baseline of activity. Using a type of viability reporter, gain or loss-of-signal activity can be used to understand cellular changes in viability. To generalize the intended target to other relatable targets, this assay endpoint is annotated to the 'cell cycle' intended target family, where the subfamily is 'proliferation'.
# The levels of cell surface (or secreted, indicated by the prefix "s") biomarker endpoints were measured by ELISA. Overt cytotoxicity to cells in confluent adherent cultures (all systems other than the BT system) was assessed by measuring total protein levels using sulforhodamine B (SRB) staining in parallel cultures at the time of biomarker measurements, indicated as SRB endpoints. For proliferation assays for adherent cell types, individual cell types are cultured at sub-confluence and relative cell numbers quantified by SRB staining at time points optimized for each system (48 h: 3C and CASM3C systems; 72 h: BT and HDF3CGF systems; 96 h: SAg system). SRB was performed by staining cells with 0.1% SRB after fixation with 10% TCA and reading wells at 560 nm.Viability and proliferation of PBMC (T cells) was quantified by Alamar Blue reduction for the SAg and BT systems. For PBMC viability (referred to as PBMC Cytotoxicity within the assay endpoint names), cells were plated (75,000/well in a 96-well plate) and then chemical samples added for 1 h before addition of activators, SEB and TSST-1 (20 ng/mL final concentration each). Cells were incubated for 90 h. Then, Alamar Blue (20 uL/well) (Invitrogen, Cat DAL1100) was added for 6 h, and the plates were read with a fluorescence microplate reader at 546/580 nm (excitation/emission). For PBMC proliferation, cells were plated and activated as above but incubated for only 16 h prior to addition of Alamar Blue. Plates were read after 6 h.
SMILES,outcome,AC50
OCCC(F)(F)C(F)(F)C(F)(F)C(F)(F)F,inactive,–
O=C(Cl)C(F)(F)C(F)(F)C(F)(F)C(=O)Cl,inactive,–
FC(F)=C(F)C(F)(F)C(F)(F)C(F)(F)C(F)(F)C(F)(F)C(F)(F)F,inactive,–
Cc1cccc(O)c1C,inactive,–
FC(F)(F)C(F)(F)C(F)(F)C(F)(F)C(F)(F)C(F)(F)I,inactive,–
O=S(=O)(O)CCC(F)(F)C(F)(F)C(F)(F)C(F)(F)C(F)(F)C(F)(F)F,inactive,30 µM (active)
FC(F)(F)COC(OCC(F)(F)F)OCC(F)(F)F,inactive,–
C[Si](C)(C)C(F)(F)C(F)(F)C(F)(F)F,inactive,–
OCc1c[nH]c2ccccc12,–,3.97 µM (active)
NCC(F)(F)C(F)(F)C(F)(F)C(F)(F)F,inactive,–
OC(O)(C(F)C(O)(O)C(F)(F)F)C(F)(F)F,–,30 µM (active)
S=P(N1CC1)(N1CC1)N1CC1,–,8.1 µM (active)
FC(F)C(F)(F)COCC1CO1 (centres undefined),inactive,–
